What all share (test): log2 fold change, soluble protein after heating vs DMSO (PISA); higher = thermal stabilisation; K562 lysate, 10 uM; active = over 0.2 and 3.5 SD of the protein, either way, in both replicates (recomputed)
Compound in test [1]: NCC(=O)Nc1ccc(-n2nc(C(F)(F)F)cc2-c2ccc3c(ccc4ccccc43)c2)cc1
In short, it runs like this: (§1)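 Soluble protein was defined as the supernatant remaining after 21,000xg for 90 min, following pooling of heated aliquots and adjustment to 0.5% NP-40 at 4°C. Before that, crude K562 extract at 1 mg/mL protein in PBS pH 7.4 with 1 mM MgCl2 was treated with 10 μM compound for 30 min and heated for 3 min across 48°C-58°C. Quantification used TMTpro 16plex LC-MS/MS with channel sums equalised, and values are log-two fold changes in thermal stability relative to solvent controls from duplicates.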

Compound in the next test: O=C(CCCCCCC(=O)Nc1ccccc1)NO [vorinostat]
Put shortly:
as §1

Compound in the next test: O=C(O)c1ccc2c(c1)nc(Nc1cccc(Cl)c1)c1ccncc12 [silmitasertib]
Put shortly:
as §1

Compound in test [2]: O=C1NC(=O)C(c2cnc3ccccn23)=C1c1cn2c3c(cc(F)cc13)CN(C(=O)N1CCCCC1)CC2
Put shortly:
as §1

Compound in another test: c1cn2cc(-c3ccc4cn[nH]c4c3)nc(Nc3ccc(N4CCOCC4)cc3)c2n1 [entospletinib]
In short, it runs like this:
as §1

The full data set covers some 8,800 targets. This sample favours those with a hit. About 0.5% of all pairs of compound and target were hits. A number with no mark means an inactive call.

This is an account of results in the supplement of paper PMC10849652.

Chain of UniProt P07947 (P07947 whole entry, looked up): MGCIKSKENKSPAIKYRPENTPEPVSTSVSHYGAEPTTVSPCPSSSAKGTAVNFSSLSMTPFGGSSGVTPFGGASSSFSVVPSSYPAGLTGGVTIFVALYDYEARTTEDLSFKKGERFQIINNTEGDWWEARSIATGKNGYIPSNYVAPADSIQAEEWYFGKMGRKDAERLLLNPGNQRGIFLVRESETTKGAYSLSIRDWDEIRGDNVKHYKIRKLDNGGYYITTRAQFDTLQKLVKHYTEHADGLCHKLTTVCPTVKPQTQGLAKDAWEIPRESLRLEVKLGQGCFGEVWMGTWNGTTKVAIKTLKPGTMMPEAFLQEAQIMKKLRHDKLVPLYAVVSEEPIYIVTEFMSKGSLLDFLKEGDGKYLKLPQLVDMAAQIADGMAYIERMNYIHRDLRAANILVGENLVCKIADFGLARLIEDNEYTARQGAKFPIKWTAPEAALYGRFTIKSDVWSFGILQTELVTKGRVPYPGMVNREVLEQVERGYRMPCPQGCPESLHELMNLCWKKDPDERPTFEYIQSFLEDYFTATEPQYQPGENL
Chain of UniProt Q9NWK9 (Q9NWK9 whole entry, looked up): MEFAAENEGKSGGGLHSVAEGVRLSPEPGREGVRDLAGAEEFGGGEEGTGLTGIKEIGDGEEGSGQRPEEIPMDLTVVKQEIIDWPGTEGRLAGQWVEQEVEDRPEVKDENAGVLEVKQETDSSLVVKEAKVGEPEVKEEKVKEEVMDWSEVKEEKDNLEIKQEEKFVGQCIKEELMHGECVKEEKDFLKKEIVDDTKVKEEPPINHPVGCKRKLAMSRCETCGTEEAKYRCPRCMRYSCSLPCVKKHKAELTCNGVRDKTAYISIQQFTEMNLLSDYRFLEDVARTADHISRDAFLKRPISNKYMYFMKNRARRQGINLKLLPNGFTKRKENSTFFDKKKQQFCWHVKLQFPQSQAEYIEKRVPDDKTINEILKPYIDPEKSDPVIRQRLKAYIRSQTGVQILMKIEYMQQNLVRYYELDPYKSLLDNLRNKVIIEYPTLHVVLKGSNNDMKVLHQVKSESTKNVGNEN
Chain of UniProt Q9H6S0 (Q9H6S0 whole entry, looked up): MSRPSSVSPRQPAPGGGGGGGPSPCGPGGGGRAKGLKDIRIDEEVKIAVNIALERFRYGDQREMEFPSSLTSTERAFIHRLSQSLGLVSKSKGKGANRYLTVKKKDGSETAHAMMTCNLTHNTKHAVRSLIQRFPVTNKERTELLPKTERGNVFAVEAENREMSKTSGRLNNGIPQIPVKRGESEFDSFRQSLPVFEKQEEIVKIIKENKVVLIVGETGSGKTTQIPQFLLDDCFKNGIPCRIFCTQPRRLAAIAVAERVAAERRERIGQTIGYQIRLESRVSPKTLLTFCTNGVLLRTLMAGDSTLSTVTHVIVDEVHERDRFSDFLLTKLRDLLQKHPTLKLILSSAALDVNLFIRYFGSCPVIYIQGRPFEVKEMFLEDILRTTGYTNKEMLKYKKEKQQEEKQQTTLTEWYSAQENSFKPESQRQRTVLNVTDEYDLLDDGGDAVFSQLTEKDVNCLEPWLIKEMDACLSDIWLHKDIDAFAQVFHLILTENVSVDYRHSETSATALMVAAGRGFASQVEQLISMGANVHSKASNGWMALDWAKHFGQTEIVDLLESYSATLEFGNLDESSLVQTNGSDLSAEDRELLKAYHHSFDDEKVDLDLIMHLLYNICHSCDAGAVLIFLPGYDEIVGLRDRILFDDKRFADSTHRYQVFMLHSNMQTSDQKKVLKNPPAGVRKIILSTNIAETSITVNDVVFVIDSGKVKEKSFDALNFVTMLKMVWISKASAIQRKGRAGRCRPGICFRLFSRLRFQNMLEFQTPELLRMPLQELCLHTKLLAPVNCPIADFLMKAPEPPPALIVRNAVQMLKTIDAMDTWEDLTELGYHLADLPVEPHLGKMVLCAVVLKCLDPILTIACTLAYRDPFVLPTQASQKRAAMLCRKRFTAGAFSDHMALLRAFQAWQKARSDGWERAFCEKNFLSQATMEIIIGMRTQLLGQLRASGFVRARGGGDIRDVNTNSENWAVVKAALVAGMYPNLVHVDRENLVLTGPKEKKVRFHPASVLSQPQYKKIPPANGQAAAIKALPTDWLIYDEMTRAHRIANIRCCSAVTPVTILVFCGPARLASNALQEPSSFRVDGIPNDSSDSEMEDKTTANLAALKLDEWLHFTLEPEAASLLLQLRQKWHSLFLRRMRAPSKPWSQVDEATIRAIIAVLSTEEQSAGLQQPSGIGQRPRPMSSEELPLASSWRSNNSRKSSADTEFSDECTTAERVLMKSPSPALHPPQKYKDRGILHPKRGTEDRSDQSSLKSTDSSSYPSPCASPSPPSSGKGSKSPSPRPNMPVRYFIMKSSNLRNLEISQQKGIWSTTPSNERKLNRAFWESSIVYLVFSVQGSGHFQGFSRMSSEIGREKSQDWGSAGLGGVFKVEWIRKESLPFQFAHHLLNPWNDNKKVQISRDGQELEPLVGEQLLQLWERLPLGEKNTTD
Chain of UniProt P30291 (P30291 whole entry, looked up): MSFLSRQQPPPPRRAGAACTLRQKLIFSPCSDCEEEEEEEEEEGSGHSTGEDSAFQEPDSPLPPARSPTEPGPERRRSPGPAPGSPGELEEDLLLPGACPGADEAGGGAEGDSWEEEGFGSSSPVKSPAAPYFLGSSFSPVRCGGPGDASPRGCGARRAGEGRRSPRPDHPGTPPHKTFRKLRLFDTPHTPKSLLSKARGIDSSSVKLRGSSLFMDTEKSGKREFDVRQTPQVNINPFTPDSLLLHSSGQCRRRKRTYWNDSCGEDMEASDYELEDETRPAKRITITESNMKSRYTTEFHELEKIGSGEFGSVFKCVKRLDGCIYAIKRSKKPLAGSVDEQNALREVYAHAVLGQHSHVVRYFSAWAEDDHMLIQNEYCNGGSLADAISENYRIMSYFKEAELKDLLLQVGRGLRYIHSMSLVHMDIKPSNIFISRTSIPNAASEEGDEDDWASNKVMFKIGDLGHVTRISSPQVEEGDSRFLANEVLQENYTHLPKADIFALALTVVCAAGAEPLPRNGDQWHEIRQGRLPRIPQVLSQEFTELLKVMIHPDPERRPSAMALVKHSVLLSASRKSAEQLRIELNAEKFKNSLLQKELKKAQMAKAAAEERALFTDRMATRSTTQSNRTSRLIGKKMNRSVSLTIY
Chain of UniProt P27348 (P27348 whole entry, looked up): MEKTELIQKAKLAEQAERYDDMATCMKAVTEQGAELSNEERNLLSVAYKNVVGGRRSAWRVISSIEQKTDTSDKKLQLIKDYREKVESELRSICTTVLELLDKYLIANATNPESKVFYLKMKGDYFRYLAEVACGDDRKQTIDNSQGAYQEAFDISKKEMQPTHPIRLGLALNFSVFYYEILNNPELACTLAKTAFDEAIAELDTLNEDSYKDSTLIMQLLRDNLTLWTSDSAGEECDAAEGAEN
Chain of UniProt Q9BZI7 (Q9BZI7 whole entry, looked up): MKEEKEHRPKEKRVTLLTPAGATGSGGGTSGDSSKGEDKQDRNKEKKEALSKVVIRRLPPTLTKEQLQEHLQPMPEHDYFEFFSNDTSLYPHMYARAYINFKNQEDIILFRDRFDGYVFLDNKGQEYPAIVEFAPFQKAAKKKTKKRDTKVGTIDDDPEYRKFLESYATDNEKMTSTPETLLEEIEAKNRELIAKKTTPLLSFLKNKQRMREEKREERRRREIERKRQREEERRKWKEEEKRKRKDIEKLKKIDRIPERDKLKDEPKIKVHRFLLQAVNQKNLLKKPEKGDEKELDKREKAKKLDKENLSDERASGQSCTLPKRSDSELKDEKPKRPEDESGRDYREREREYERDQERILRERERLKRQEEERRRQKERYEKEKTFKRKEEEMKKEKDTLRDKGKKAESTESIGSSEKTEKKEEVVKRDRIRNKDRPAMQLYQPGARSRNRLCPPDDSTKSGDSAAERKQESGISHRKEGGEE
Chain of UniProt Q86T24 (Q86T24 whole entry, looked up): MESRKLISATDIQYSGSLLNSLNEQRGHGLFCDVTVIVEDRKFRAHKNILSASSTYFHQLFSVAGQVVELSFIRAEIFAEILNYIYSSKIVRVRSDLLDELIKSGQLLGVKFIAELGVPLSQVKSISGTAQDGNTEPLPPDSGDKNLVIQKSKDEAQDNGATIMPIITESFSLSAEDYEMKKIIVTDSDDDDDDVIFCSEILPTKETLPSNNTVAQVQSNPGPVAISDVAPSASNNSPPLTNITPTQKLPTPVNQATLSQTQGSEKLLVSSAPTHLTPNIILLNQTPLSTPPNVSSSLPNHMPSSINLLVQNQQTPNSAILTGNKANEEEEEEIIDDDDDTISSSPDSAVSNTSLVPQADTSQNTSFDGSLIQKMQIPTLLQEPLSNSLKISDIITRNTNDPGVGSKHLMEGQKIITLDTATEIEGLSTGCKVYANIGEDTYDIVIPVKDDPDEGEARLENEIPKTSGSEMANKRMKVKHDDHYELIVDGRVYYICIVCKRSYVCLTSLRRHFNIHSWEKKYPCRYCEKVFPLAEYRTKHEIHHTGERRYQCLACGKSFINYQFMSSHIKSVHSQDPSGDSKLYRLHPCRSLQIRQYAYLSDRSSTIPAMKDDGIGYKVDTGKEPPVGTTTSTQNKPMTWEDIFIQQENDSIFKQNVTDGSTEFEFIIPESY

For WEE1 (UniProt P30291), the log2 fold change in test [1] is 0.023; with vorinostat, -0.52 (active); with silmitasertib it was 0.107; in test [2] it was -0.03; in the test with entospletinib, -0.007.
On the same counts, the results for ZNHIT6 (UniProt Q9NWK9) are 0.001, -0.218 (active), -0.041, 0.002 and -0.062.
For YTHDC2 (UniProt Q9H6S0), the log2 fold change in test [1] was 0.061; with vorinostat, -0.231 (active); with silmitasertib, -0.007; in test [2], 0.018; in the test with entospletinib, 0.013.
Turning to ZBTB33 (UniProt Q86T24), the log2 fold change in test [1] is 0.061; with vorinostat, 0.103; in the test with silmitasertib, -0.082; in test [2], 0.009; in the test with entospletinib it was -0.033.
As for YES1 (UniProt P07947), the log2 fold change in test [1] is 0.09; with vorinostat, -0.067; in the test with silmitasertib it was -0.187; in test [2], -0.054; in the test with entospletinib it was 0.038.
USP16 (UniProt Q9Y5T5): the log2 fold change in test [1] is 0.019; with vorinostat it was -0.272 (active); with silmitasertib, 0.012; in test [2] it was -0.019; with entospletinib, -0.031.
Taken in the same sequence, the figures for YME1L1 (UniProt Q96TA2) were -0.001, 0.04, 0.007, -0.008 and 0.02.
Taken in the same sequence, the figures for YWHAQ (UniProt P27348) were -0.047, -0.052, -0.012, 0.013 and 0.022.
On the same counts, the results for UPF3B (UniProt Q9BZI7) are 0.022, 0.075, -0.02, -0.043 and -0.049.
